# Source: PubChem BioAssay (NCATS)
# Inconclusive results are not listed. Entries that show only a call come without a potency. Calls of active or inactive are those of the source. The call rests on the fitted dose curve; in most records, active means well fitted curve in the direction sought with a large enough effect; inconclusive means small, poorly fitted or top-dose-only effect, or another doubt; inactive means no such curve, though single readings can be large; an effect the other way counts as inactive or inconclusive.
# Test system: not listed separately
# Assay: qHTS to identify inhibitors of the type 1 interferon - major histocompatibility complex class I in skeletal muscle: primary screen against the NCATS Mechanism Interrogation Plate v5.0 (MIPE) Libary (AID 1347411); further: nearly all actives have a fitted effect of over 65% in size; further: potency means the concentration at half of the fitted maximal effect
# Conditions: iHSKM cells + IFN-b, HiBiT-tagged MHC-I luminescence, 24 h; series mostly up to 45.8 µM
# Summary of the method: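 HLA-B HiBit myoblasts, dexamethasone-free medium + 4 ng/ml IFN-b, 24 h compound, 11-pt 1:3 from 46 uM final. Readout: Nano-Glo HiBiT lytic luminescence after 10 min lysis, RT.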
row,Compound,Potency
1,COc1cc(NC(=O)c2ccc(-c3ccc(Cl)cc3)o2)cc(OC)c1,inactive
2,COc1ccc(C2CC(c3ccccc3)=NN2c2ccc(S(N)(=O)=O)cc2)cc1 (configuration not stated),inactive
3,c1ccc2c(-c3cnn4cc(-c5ccc(N6CCNCC6)cc5)cnc34)ccnc2c1,7.39 µM (active)
4,CC(C)(C)c1cc(C(=O)O)c(NC(=O)Nc2ccc3[nH]ncc3c2)s1,inactive
5,Cc1cnc(C(=O)O)c[n+]1[O-],inactive
6,C[C@H](NC(=O)c1sccc1OCc1ccc(Cl)cc1)c1ccccc1,inactive
7,NC(=O)c1cnc(-c2ccc(C3(N)CCC3)cc2)c(-c2ccccc2)c1,inactive
8,O=C(CCN1CCN(C(=O)OCc2cc(Cl)cc(Cl)c2)CC1)c1ccc2[nH]c(=O)oc2c1,inactive
9,O=C1C[C@@H](c2ccc(O)cc2)Oc2cc(O)cc(O)c21,inactive
10,CCOC(=O)C1=C(N)Oc2ccc(Br)cc2C1C(C#N)C(=O)OCC (configuration not stated),inactive
11,Cc1nc(N)sc1-c1ccnc(Nc2ccc(N3CCOCC3)cc2)n1,3.7 µM (active)
12,COc1cc2c(cc1OC)CN(CCc1ccc(NC(=O)c3cc(OC)c(OC)cc3NC(=O)c3cnc4ccccc4c3)cc1)CC2,inactive
13,O=C(O)c1cc(O)c2c(c1)C(=O)c1cccc(O)c1C2=O,inactive
14,CC1CCC(C(=O)N(c2cc(C#CC(C)(C)C)sc2C(=O)O)C2CCC(O)CC2)CC1 (configuration not stated),inactive
15,COCCOc1nc(-c2ccc(Cl)c(Cl)c2)n(-c2ccc(NC(=O)CCl)cc2)n1,5.23 µM (active)
16,COCCOC(=O)C1=C(C)NC2=C(C(=O)CC(c3ccccc3OC)C2)C1c1cccc(O)c1 (configuration not stated),inactive
17,O=C(Nc1cccc(Br)c1)c1cccc(S(=O)(=O)N2CCCCCC2)c1,inactive
18,Cc1ccc(C(C)(O)c2nc3ccccc3s2)c(C)c1 (configuration not stated),inactive
19,COC1CCC(N(C(=O)C2CCC(C)CC2)c2cc(C3=CCCCC3)sc2C(=O)O)CC1 (configuration not stated),inactive

# Target: Calcium and integrin-binding protein 1 (Homo sapiens) (UniProt Q99828)
# Sequence (Q99828 whole entry, looked up): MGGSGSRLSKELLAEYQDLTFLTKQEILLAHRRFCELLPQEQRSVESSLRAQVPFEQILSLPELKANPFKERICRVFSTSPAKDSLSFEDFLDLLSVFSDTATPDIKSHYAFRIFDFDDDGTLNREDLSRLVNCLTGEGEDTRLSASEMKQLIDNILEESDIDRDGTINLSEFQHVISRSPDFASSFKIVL
# Assay: Primary qHTS for Identification of Calcium Integrin Binding Protein 1 (CIB1) Competitor (AID 1508620);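 further: GST tagged CIB1 binding a fluorescein labelled alphaIIb integrin peptide tracer; top concentration of the series differs between compounds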
# Conditions: CIB1-GST / FITC-alphaIIb peptide fluorescence polarization; series mostly up to 57.7 µM
# Summary of the method: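 Fluorescence polarization competition: GST-tagged CIB1 (1 uM final) preincubated with compound 15 min at room temperature, then FITC-labelled alphaIIb peptide (100 nM final) added. After 15 min at room temperature, polarization read at Ex 480/Em 540.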
row,Compound,Potency
1,COc1ncc(-c2ccc3nccc(-c4ccnnc4)c3c2)cc1NS(=O)(=O)c1ccc(F)cc1F,inactive
2,O=C(O)[C@H]1O[C@H](Oc2cc3oc(-c4ccccc4)cc(=O)c3c(O)c2O)[C@H](O)[C@@H](O)[C@H]1O,inactive
3,COc1cc(NC(=O)c2ccc(-c3ccc(Cl)cc3)o2)cc(OC)c1,inactive
4,COc1ccc(C2CC(c3ccccc3)=NN2c2ccc(S(N)(=O)=O)cc2)cc1 (configuration not stated),inactive
5,c1ccc2c(-c3cnn4cc(-c5ccc(N6CCNCC6)cc5)cnc34)ccnc2c1,inactive
6,CC(C)(C)c1cc(C(=O)O)c(NC(=O)Nc2ccc3[nH]ncc3c2)s1,inactive
7,Cc1cnc(C(=O)O)c[n+]1[O-],inactive
8,Cc1ccc(F)c(NC(=O)Nc2ccc(-c3cccc4[nH]nc(N)c34)cc2)c1,inactive
9,C[C@H](NC(=O)c1sccc1OCc1ccc(Cl)cc1)c1ccccc1,inactive
10,CC(=O)O[C@]1(C(C)=O)CC[C@@H]2[C@@H]3C[C@H](C)C4=CC(=O)CC[C@]4(C)[C@H]3CC[C@@]21C,inactive
11,O=C(CCN1CCN(C(=O)OCc2cc(Cl)cc(Cl)c2)CC1)c1ccc2[nH]c(=O)oc2c1,inactive
12,O=C(O)C=Cc1ccc(O)c(O)c1,inactive
13,O=C1C[C@@H](c2ccc(O)cc2)Oc2cc(O)cc(O)c21,inactive
14,CCOC(=O)C1=C(N)Oc2ccc(Br)cc2C1C(C#N)C(=O)OCC (configuration not stated),inactive
15,CN(C)CCC=C1c2ccccc2COc2ccc(CC(=O)O)cc21,inactive
16,Cc1nc(N)sc1-c1ccnc(Nc2ccc(N3CCOCC3)cc2)n1,inactive
17,O=c1[nH]cnc2c1ncn2[C@H]1CC[C@@H](CO)O1,inactive

row,Compound,Potency
1,COc1cc2c(cc1OC)CN(CCc1ccc(NC(=O)c3cc(OC)c(OC)cc3NC(=O)c3cnc4ccccc4c3)cc1)CC2,inactive
2,Cc1c(O)cccc1C(=O)N[C@@H](CSc1ccccc1)[C@H](O)CN1C[C@H]2CCCC[C@@H]2C[C@@H]1C(=O)NC(C)(C)C,inactive
3,O=C1c2c(O)cc(O)cc2O[C@H](c2cc(O)c(O)c(O)c2)[C@H]1O,inactive
4,CO[C@H]1C=CO[C@@]2(C)Oc3c(C)c(O)c4c(O)c(c5c(c4c3C2=O)NC2(CCN(CC(C)C)CC2)N=5)=NC(=O)C(C)=CC=C[C@H](C)[C@H](O)[C@@H](C)[C@@H](O)[C@@H](C)[C@H](OC(C)=O)[C@H]1C,inactive
5,O=C(NCc1ccccc1)c1csc(Nc2ccncn2)n1,inactive
6,CC1CCC(C(=O)N(c2cc(C#CC(C)(C)C)sc2C(=O)O)C2CCC(O)CC2)CC1 (configuration not stated),inactive
7,O=c1c(-c2ccc(O)cc2)coc2cc(O)ccc12,inactive
8,COCCOc1nc(-c2ccc(Cl)c(Cl)c2)n(-c2ccc(NC(=O)CCl)cc2)n1,inactive
9,COc1ccc(-c2coc3cc(O)ccc3c2=O)cc1,inactive
10,COCCOC(=O)C1=C(C)NC2=C(C(=O)CC(c3ccccc3OC)C2)C1c1cccc(O)c1 (configuration not stated),inactive
11,O=C(Nc1cccc(Br)c1)c1cccc(S(=O)(=O)N2CCCCCC2)c1,inactive
12,CN(C)C1CCN(C(=O)c2ccc(NC(=O)Nc3nc(N4CCOCC4)nc(N4CCOCC4)n3)cc2)CC1,inactive
13,CCN(CC)CCOc1ccc(C(=C(Cl)c2ccccc2)c2ccccc2)cc1,inactive
14,Cc1ccc(C(C)(O)c2nc3ccccc3s2)c(C)c1 (configuration not stated),inactive
15,COC1CCC(N(C(=O)C2CCC(C)CC2)c2cc(C3=CCCCC3)sc2C(=O)O)CC1 (configuration not stated),inactive
16,CC(C)(C)C(=O)Oc1ccc2c(c1)nc(NC(=O)c1cccc([N+](=O)[O-])c1)n2CCCO,inactive
